Bioassay records as filed in PubChem.
Cruzain inh noDet: blocks cruzain activity in detergent-free assay; P25779; purified cruzain, Z-FR-AMC fluorescence, no detergent; Potency, µM, hits mostly inhibitors; 2.3% of 200,000 active; AID 1476; further: nearly all actives have a fitted effect of over 40% in size
Target sequence (P25779 123-467 limits assumed): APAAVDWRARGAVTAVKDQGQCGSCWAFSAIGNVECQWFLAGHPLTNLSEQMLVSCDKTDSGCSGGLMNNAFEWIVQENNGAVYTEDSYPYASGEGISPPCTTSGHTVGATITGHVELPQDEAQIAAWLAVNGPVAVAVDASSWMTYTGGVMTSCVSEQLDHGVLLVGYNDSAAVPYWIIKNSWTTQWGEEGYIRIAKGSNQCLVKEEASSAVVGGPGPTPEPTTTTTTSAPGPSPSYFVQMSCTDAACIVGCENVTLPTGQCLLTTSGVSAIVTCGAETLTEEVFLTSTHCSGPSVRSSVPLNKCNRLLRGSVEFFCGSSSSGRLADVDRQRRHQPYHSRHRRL
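Purified cruzain at 1.5 nM, pre-incubated 15 min with compound at room temperature in 100 mM sodium acetate pH 5.5, 5 mM DTT, 0.00005% Triton X-100. Reaction started with 2 uM Z-FR-AMC; AMC fluorescence increase over 60 s gives rate.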
Cruzain Triton: blocks cruzain activity in presence of Triton detergent; P25779; purified cruzain, Z-FR-AMC fluorescence, 0.01% Triton; Potency, µM, hits mostly inhibitors; 0.43% of 200,000 active; AID 1478; further: nearly all actives have a fitted effect of over 40% in size
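Read-out: AMC fluorescence (360 nm excitation, 450 nm emission), four reads over 2 min, first-to-third difference used. Conditions: cruzain 1.5 nM, Z-FR-AMC 2 uM, pH 5.5 acetate, 5 mM DTT, 0.01% Triton X-100.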
Of the large screens only hits and unclear results are named; the others gave an inactive call. The list is not random: actives were taken first. Their share in the collection is about 2.4%. The call rests on the fitted dose curve; in most records, active means well fitted curve in the direction sought with a large enough effect; inconclusive means small, poorly fitted or top-dose-only effect, or another doubt; inactive means no such curve, though single readings can be large; an effect the other way counts as inactive or inconclusive.

N#C/C(=C\c1cn(Cc2ccccc2)c2ccccc12)C(=O)NCc1ccco1	none
Cc1ccc(S(=O)(=O)c2cc3c(=O)n4cc(C)ccc4nc3n(CC3CCCO3)c2=N)cc1 (stereo not given)	none
CCN(C(=O)COC(=O)CNC(=O)c1ccc(C)c(C)c1)C1CCS(=O)(=O)C1 (stereo not given)	Cruzain inh noDet 16µM, Cruzain Triton 25µM
CCCc1cc(=O)oc2c(CN3CCCC3)c(O)ccc12	Cruzain inh noDet inconclusive, Cruzain Triton 25.1µM
COc1ccc(NC(=O)Nc2nnc(-c3ccccc3SCc3ccccc3)s2)cc1	Cruzain inh noDet 10µM
Cc1ccc(Cn2cc(/C=C(/C#N)C(=O)Nc3cccc(Cl)c3)c3ccccc32)cc1	Cruzain inh noDet 7.9µM
N#Cc1cccc(NC(=O)c2ccc3c(c2)N(Cc2cccc(Cl)c2)C(=O)c2ccccc2S3(=O)=O)c1	Cruzain inh noDet 6.31µM
Nn1c(SCC(=O)NC2CCCCC2)nnc1-c1ccc(Cl)cc1	none
COC(=O)c1nn(-c2ccccc2)c2nnc(Cc3ccc(C)cc3)c(=O)n12	none
CCN(C(=O)Cn1c(C(=O)OC)cc2sc(Cl)cc21)c1cccc(C)c1	none
COCCN(CCOC)S(=O)(=O)c1ccc(C(=O)Nc2nc(-c3ccccc3)c(C(=O)c3ccccc3)s2)cc1	Cruzain inh noDet inconclusive
C=CCN1C(=O)/C(=C\c2ccc(Cl)cc2)N=C1SCC(=O)NC1CCCCC1	Cruzain inh noDet 10µM
COc1ccc(-c2c/c(=N\c3nc(-c4ccccc4)c(C)s3)c3ccccc3o2)cc1O	Cruzain inh noDet 10µM
Cc1ccc2[nH]c3c(c2c1)CC/C(=C/c1ccccc1)C3=O	Cruzain inh noDet 12.6µM
CCSc1nnc(NC(=O)C2Cc3ccccc3CN2S(=O)(=O)CC)s1 (stereo not given)	none
O=C(Nc1ccc(Cl)c(Cl)c1)Nc1nnc(CC2=CCCCC2)s1	Cruzain inh noDet 25.1µM
CCc1ccccc1N(CC)C(=O)c1cc2c(s1)-c1ccccc1SC2	none
O=C(CCN1C(=O)COc2ccccc21)NCc1ccco1	none
CN1C(=O)Cc2cc(S(=O)(=O)CCC(=O)Nc3cccc(C(F)(F)F)c3)ccc21	none
COc1cccc(C2C3=C(N=c4s/c(=C\c5ccc(O)cc5)c(=O)n42)c2ccccc2CC3)c1OC (stereo not given)	Cruzain inh noDet inconclusive
COc1ccc(C)cc1NC(=O)C1CCN(S(=O)(=O)c2c(C)noc2/C=C/c2ccco2)CC1	none
O=C(CSc1nc2ccccc2c(=O)n1-c1ccc(Cl)cc1)N/N=C/C=C/c1ccccc1[N+](=O)[O-]	Cruzain inh noDet 10µM
O=C(Nc1ccccc1)N1CCC2(CC1)CCN(S(=O)(=O)c1ccccc1)CC2	none
Cc1cccc2cc(C#N)c(SCC(=O)NNC(=O)Cc3ccccc3)nc12	Cruzain inh noDet 25.1µM
COc1ccc(C(CC(=O)Nc2ccc(F)cc2)c2ccccc2)cc1 (stereo not given)	none
COC(=O)c1c(-c2cccs2)csc1NC(=O)COc1c(C)ccc(C)c1C	Cruzain inh noDet 25µM
CN(C)c1ccc(-c2nn3c(-c4ccc(Cl)cc4Cl)nnc3s2)cc1	Cruzain inh noDet inconclusive
Cc1ccc(OCC(=O)Nc2cccc(-c3nc4ccccc4s3)c2)cc1	none
C/C(=N\NC(=O)c1cc(Cl)ccc1O)c1ccc(Br)s1	Cruzain inh noDet 10µM
O=C1C2C3c4ccccc4C(c4ccccc43)C2C(=O)N1c1nc(-c2ccccc2)cs1 (stereo not given)	Cruzain inh noDet inconclusive
CCOC(=O)N1CCN(CCC(=O)c2ccc(Cl)cc2)CC1	Cruzain inh noDet 13µM, Cruzain Triton 14µM
C#CCOC(=O)/C(=C/C=C/c1ccccc1)NC(=O)c1ccccc1	Cruzain inh noDet 13µM, Cruzain Triton 7.1µM
CC(=O)Nc1nnc(-c2ccc3c(c2)CCCC3)o1	none
CC1Cc2ccccc2N1Cc1nc2cc(Cl)ccc2c(=O)[nH]1 (stereo not given)	Cruzain inh noDet 25µM
COc1ccc(-n2c(C)cc(/C=C3\SC(=S)N(Cc4ccco4)C3=O)c2C)cc1	Cruzain inh noDet 7.9µM
Cc1cccc2cc(C#N)c(SCC(=O)NCC3CCCO3)nc12 (stereo not given)	none
O=C(Cn1c2ccccc2c(=O)c2ccccc21)N/N=C/c1cc([N+](=O)[O-])ccc1N1CCCCC1	Cruzain inh noDet 10µM
Cc1ccc2nc3c(cc(C(=O)NC4CCCC4)c(=N)n3C(C)C)c(=O)n2c1	none
Cc1ccc2c(=O)cc(C(=O)Nc3sc4c(c3C(=O)NCc3ccco3)CCC4)oc2c1C	none
Brc1cc2c(cc1C1Nc3ccccc3C3C=CCC31)OCO2 (stereo not given)	Cruzain inh noDet inconclusive
O=C(Nc1nc(-c2cccs2)c(-c2cccs2)s1)C1(c2ccccc2)CC1	Cruzain inh noDet 10µM
CCOC(=O)Cn1nc(-c2ccccc2)nc1-c1ccccc1	none
O=C(c1cc(C(=O)NCc2ccc(Cl)cc2)c(=O)n(Cc2ccc(Cl)cc2)c1)c1cc(F)ccc1O	Cruzain inh noDet 15.8µM
COC(=O)c1sc2cccc(F)c2c1S(=O)(=O)N1CCN(c2cccc(OC)c2)CC1	Cruzain inh noDet inconclusive
NC(=S)NNC(=O)Nc1ccc(Cl)c(Cl)c1	Cruzain inh noDet 2µM, Cruzain Triton 3.16µM
Oc1ccc(Br)cc1-c1cc(-c2ccccc2)n[nH]1	none
Cc1ccc(C(=O)c2ccc([N+](=O)[O-])cc2)cc1	none
CC(=O)c1ccsc1-c1c(C)cc2oc(=O)cc(-c3ccccc3)c2c1C	Cruzain inh noDet 35.5µM
COC(=O)c1c(NC(=O)CN2C(=O)c3ccccc3C2=O)sc(Cc2ccc3c(c2)OCO3)c1C	Cruzain inh noDet 10µM
O=C(Cn1ncn2c(cc3sccc32)c1=O)NCCc1ccccc1	none
COc1ccc(C(=O)N2c3ccccc3C=CC2C#N)cc1 (stereo not given)	none
CC1CCN(C2=C(NS(=O)(=O)c3ccc(Cl)cc3)C(=O)c3ccccc3C2=O)CC1	none
CC(C)(C(O)c1ccc([N+](=O)[O-])cc1)[N+](=O)[O-] (stereo not given)	none
COc1cc(OC)cc(C(=O)Nc2nnc3n2CCS3)c1	none
O=C(CNc1ccccc1)N/N=C/c1cn(-c2ccccc2)nc1-c1ccccc1	Cruzain inh noDet 25µM
COc1ccc(-c2noc(-c3ccc(NCC4CCCO4)c([N+](=O)[O-])c3)n2)cc1 (stereo not given)	none
CCN1CCN(C(=O)c2ccc3c(=O)n(CCC4=CCCCC4)c(=O)[nH]c3c2)CC1	none
CCCc1cc(=O)[nH]c(SCc2nc(-c3ccc(OCC)cc3)no2)n1	none
CCCn1c(C)cc(-c2csc(N)n2)c1C	Cruzain inh noDet inconclusive
C=CCn1c(C)cc(C(=O)COC(=O)CNC(=O)c2ccccc2)c1C	Cruzain inh noDet 20µM, Cruzain Triton 25µM
CC(C)(C)NC(=O)NC(=O)COC(=O)CNC(=O)c1cccc(F)c1	Cruzain inh noDet inconclusive, Cruzain Triton 22µM
CC1Cc2ccccc2N1c1ncnc2c1nnn2Cc1ccccc1 (stereo not given)	Cruzain inh noDet inconclusive
Cc1cc(C)cc(N2C(=O)CS(=O)(=O)C23C(=O)N(C)c2ccccc23)c1 (stereo not given)	none
N#C/C(=C\c1ccc(-c2ccccc2Cl)o1)C(=O)Nc1nc2ccccc2s1	Cruzain inh noDet inconclusive
COc1cccc(-c2nc(-c3ccccc3)no2)c1	none
COc1cc(C2NC(=O)c3c(sc4c3CCN(C)C4)N2)cc(Br)c1OC(=O)c1ccc(C)cc1 (stereo not given)	none
CCCCCCCCCCCCC/C=C\[C@@H](O)[C@@H](N)CO	none
